Read-out in test [1]: Transforming Growth Factor (TGFB1), TGFB1 (gene 7040)
The test can be described thus: LTEA_HepaRG_TGFB1: Life Technologies and Expression Analysis (LTEA) Assay for Transforming Growth Factor (TGFB1) Transporter using HepaRG (AID 2283533; active means hit-call score of the fitted dose curve at least 0.9, where 1 is the maximum; inactive means score below 0.9). To be noted: mRNA level, 48 h; actives raise or lower the signal. Put shortly: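 Differentiated human HepaRG cells in serum-free induction medium were exposed in duplicate for 48 h to eight concentrations (top 100 uM, half-log steps, 0.5% DMSO). TGFB1 mRNA was quantified by qRT-PCR, normalized to ACTB, GAPDH, POLR2A, and fitted bidirectionally against DMSO.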

Read-out in test [2]: TIMP1, TIMP1 (gene 7076)
The test can be described thus: LTEA_HepaRG_TIMP1: Life Technologies and Expression Analysis (LTEA) Assay for TIMP1 using HepaRG (AID 2283534; active means hit-call score of the fitted dose curve at least 0.9, where 1 is the maximum; inactive means score below 0.9). To be noted: mRNA level, 48 h; actives raise or lower the signal. The method in brief: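 Differentiated human HepaRG cells in serum-free induction medium were exposed 48 h to chemicals (8 half-log concentrations, top 100 uM, 0.5% DMSO). TIMP1 mRNA was quantified by TaqMan qRT-PCR, normalized to ACTB/GAPDH/POLR2A; bidirectional fit versus DMSO.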

Read-out in test [3]: Tumor necrosis factor receptor 1 (TNFRSF1A), TNFRSF1A (gene 7132)
The test can be described thus: LTEA_HepaRG_TNFRSF1A: Life Technologies and Expression Analysis (LTEA) Assay for Tumor necrosis factor receptor 1 (TNFRSF1A) using HepaRG (AID 2283535; active means hit-call score of the fitted dose curve at least 0.9, where 1 is the maximum; inactive means score below 0.9). To be noted: mRNA level, 48 h; actives raise or lower the signal. The method in brief: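 Differentiated human HepaRG cells were exposed in duplicate for 48 h in serum-free induction medium to eight concentrations (top 100 uM, half-log steps, 0.5% DMSO). TNFRSF1A mRNA was quantified by qRT-PCR, normalized to ACTB, GAPDH and POLR2A, then fitted bidirectionally against DMSO.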

Read-out in test [4]: Thyroid Hormone Responsive (THRSP), THRSP (gene 7069)
The experiment in a line: LTEA_HepaRG_THRSP: Life Technologies and Expression Analysis (LTEA) Assay for Thyroid Hormone Responsive (THRSP) using HepaRG (AID 2283536; active means hit-call score of the fitted dose curve at least 0.9, where 1 is the maximum; inactive means score below 0.9). To be noted: mRNA level, 48 h; actives raise or lower the signal. Put shortly: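 Differentiated HepaRG cells treated 48 h in serum-free induction medium with 8 half-log concentrations up to 100 uM (0.5% DMSO), duplicates. THRSP mRNA by TaqMan qRT-PCR normalised to ACTB, GAPDH, POLR2A; bidirectional fit versus DMSO.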

Read-out in test [5]: Cellular tumor antigen p53 (Homo sapiens) (UniProt P04637)
The test can be described thus: LTEA_HepaRG_TP53: Life Technologies and Expression Analysis (LTEA) Assay for Tumor Protein P53 (TP53) using HepaRG (AID 2283537; active means hit-call score of the fitted dose curve at least 0.9, where 1 is the maximum; inactive means score below 0.9). To be noted: mRNA level, 48 h; actives raise or lower the signal. Put shortly: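 TP53 transcript measured by qRT-PCR, normalized to three housekeeping genes, after 48 h treatment of human HepaRG cultures with chemicals from 100 uM downward in half-log steps (0.5% DMSO vehicle, serum-free induction medium). Up- or down-regulation fitted against DMSO.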

Read-out in test [6]: UDP glucuronosyltransferase (UGT1A1), UGT1A1 (gene 54658)
The experiment in a line: LTEA_HepaRG_UGT1A1: Life Technologies and Expression Analysis (LTEA) Assay for UDP glucuronosyltransferase (UGT1A1) using HepaRG (AID 2283538; active means hit-call score of the fitted dose curve at least 0.9, where 1 is the maximum; inactive means score below 0.9). To be noted: mRNA level, 48 h; actives raise or lower the signal. Put shortly:
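Readout is UGT1A1 transcript level by qRT-PCR, normalized to three housekeeping genes, after 48 h chemical treatment of HepaRG cells. Concentrations ran from 100 uM down in half-log steps with 0.5% DMSO, and gain or loss relative to DMSO was fitted.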

Read-out in test [7]: X-box binding protein 1 (XBP1), XBP1 (gene 7494)
The experiment in a line: LTEA_HepaRG_XBP1: Life Technologies and Expression Analysis (LTEA) Assay for X-box binding protein 1 (XBP1) using HepaRG (AID 2283540; active means hit-call score of the fitted dose curve at least 0.9, where 1 is the maximum; inactive means score below 0.9). To be noted: mRNA level, 48 h; actives raise or lower the signal. The method in brief: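 Differentiated human HepaRG cells in serum-free induction medium were exposed in duplicate for 48 h to eight half-log concentrations up to 100 uM in 0.5% DMSO. XBP1 mRNA was quantified by qRT-PCR, normalised to ACTB, GAPDH and POLR2A, with bidirectional fitting against DMSO.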

Test [8] in a line: LTEA_HepaRG_LDH_cytotoxicity: Cytotoxicity Assessment in the Life Technologies and Expression Analysis (LTEA) Assay (AID 2283563). The method in brief:
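Differentiated human HepaRG cells, plated 48 h beforehand, were switched to serum-free induction medium and exposed for 48 h to eight half-log concentrations (top 100 uM) in 0.5% DMSO. LDH was measured in spent medium; activity was fitted relative to DMSO vehicle.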

Test [9] can be described thus: TOX21_p53_BLA_p2_viability: Viability Assessment in the Tox21 HCT-116 p53 Agonism Beta-lactamase Assay, Phase 2 (AID 2283591).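 Further: compound exposure lasted 16 h at 37 °C; actives lower the ATP signal meaning cytotoxicity.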 The method in brief: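 HCT116 p53-bla cells, 4000/well, dosed after 5 h plating (217-fold dilution of DMSO stocks) and incubated 16 h at 37C. Viability taken as cellular ATP by CellTiter-Glo luminescence after 30 min RT; signal loss marks cytotoxicity.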

Test [10] concerns the target Cellular tumor antigen p53 (Homo sapiens) (UniProt P04637). The test can be described thus: TOX21_p53_BLA_p2_ratio: Tox21 HCT-116 p53 Agonism Beta-lactamase Assay, Ratio, Phase 2 (AID 2283592). Put shortly:
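HCT116 cells carrying a p53-responsive beta-lactamase reporter were plated, incubated 5 h at 37C, then dosed with compounds in DMSO (217-fold dilution) for 16 h. CCF4-AM substrate was added for 2 h at room temperature; the 460/530 nm emission ratio gave gain-of-signal activity relative to DMSO.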

Test [11] is described as follows: TOX21_p53_BLA_p3_viability: Viability Assessment in the Tox21 HCT-116 p53 Agonism Beta-lactamase Assay, Phase 3 (AID 2283593).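 Further: cells exposed to compound for 16 h before reading.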 Put shortly:
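HCT116 cells, 4000/well, dosed 5 h after plating by pin transfer (217-fold dilution from DMSO stock) and incubated 16 h at 37C, 5% CO2. Viability read as ATP luminescence with CellTiter-Glo after 30 min at room temperature.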

Test [12] addresses Cellular tumor antigen p53 (Homo sapiens) (UniProt P04637). The experiment in a line: TOX21_p53_BLA_p3_ratio: Tox21 HCT-116 p53 Agonism Beta-lactamase Assay, Ratio, Phase 3 (AID 2283596). Put shortly:
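HCT116 p53-bla cells (4000/well) given compound in DMSO (217-fold dilution) after 5 h, incubated 16 h at 37C. CCF4-AM substrate 2 h at room temperature; 460/530 nm emission ratio, gain fitted against DMSO.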

For test [13] the target is unchanged. The test can be described thus: TOX21_p53_BLA_p5_ratio: Tox21 HCT-116 p53 Agonism Beta-lactamase Assay, Ratio, Phase 5 (AID 2283599). Put shortly: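 HCT-116 p53-bla cells (4000/well) plated 5 h, dosed with compound (217-fold DMSO dilution) for 16 h at 37 C; CCF4-AM substrate 2 h at room temperature. Activity is the 460/530 nm emission ratio (405 nm excitation), fitted in gain-of-signal direction versus DMSO.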

Test [14] is described as follows: TOX21_p53_BLA_p5_viability: Viability Assessment in the Tox21 HCT-116 p53 Agonism Beta-lactamase Assay, Phase 5 (AID 2283600). The method in brief:
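Cells were plated at 4000/well, rested 5 h at 37C, then given compounds in DMSO (217-fold dilution) for 16 h at 37C, 5% CO2. Following the CCF4-AM beta-lactamase read, CellTiter-Glo was added and luminescence was read after 30 min at room temperature.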

Test [15] can be described thus: Tanguay_ZF_120hpf_MORT_legacy: (Legacy) Oregon State University Tanguay Lab 120 Hour Post-fertilization zebrafish Assay for Mortality (AID 2283633). Put shortly:
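Dechorionated Tropical 5D wild-type zebrafish embryos, one per well from 6 hpf, were statically exposed at 28C in the dark until 120 hpf (0.64% DMSO final). Mortality was scored as present/absent by brightfield microscopy, fitted positively versus DMSO.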

Test [16] can be described thus: Tanguay_ZF_120hpf_YSE_legacy: (Legacy) Oregon State University Tanguay Lab 120 Hour Post-fertilization zebrafish Assay for Yolk Sac Edema (AID 2283634). Put shortly: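 Tropical 5D wild-type embryos, dechorionated with pronase at 4 hpf, were exposed singly from 6 hpf to 120 hpf under static, sealed, dark conditions at 28C with 0.64% DMSO final. Yolk sac edema was scored present/absent by brightfield microscopy.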

The nature of test [17]: TOX21_p53_BLA_p4_viability: Viability Assessment in the Tox21 HCT-116 p53 Agonism Beta-lactamase Assay, Phase 4 (AID 2283597).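 Further: hits lower the luminescence signal meaning cytotoxicity.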 The method in brief:
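HCT116 p53-bla cells (4000/well) rested 5 h at 37C, then received compounds in DMSO (217-fold dilution) for 16 h at 37C, 5% CO2. CellTiter-Glo was added after the CCF4-AM read, and luminescence was read after 30 min at room temperature.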

Test [18] addresses Cellular tumor antigen p53 (Homo sapiens) (UniProt P04637). The test can be described thus: TOX21_p53_BLA_p4_ratio: Tox21 HCT-116 p53 Agonism Beta-lactamase Assay, Ratio, Phase 4 (AID 2283601). Put shortly:
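HCT-116 p53 beta-lactamase reporter cells (4000/well) preincubated 5 h, then compound (217-fold dilution of DMSO stock) for 16 h at 37C. CCF4-AM substrate added 2 h at room temperature; 460/530 nm emission ratio fitted upward versus DMSO.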

Here are results for four compounds from PubChem BioAssay (EPA / NIEHS).

As usually defined, the AC50 is the concentration giving half of the maximal activity seen.

Records with an inconclusive call do not appear. The source made the active and inactive calls. How the source made its calls, unless noted: active means hit-call score of the fitted dose curve at least 0.9, where 1 is the maximum; inconclusive means response in the unintended direction; inactive means score below 0.9.

Cellular tumor antigen p53 (Homo sapiens), sequence (P04637 whole entry, looked up): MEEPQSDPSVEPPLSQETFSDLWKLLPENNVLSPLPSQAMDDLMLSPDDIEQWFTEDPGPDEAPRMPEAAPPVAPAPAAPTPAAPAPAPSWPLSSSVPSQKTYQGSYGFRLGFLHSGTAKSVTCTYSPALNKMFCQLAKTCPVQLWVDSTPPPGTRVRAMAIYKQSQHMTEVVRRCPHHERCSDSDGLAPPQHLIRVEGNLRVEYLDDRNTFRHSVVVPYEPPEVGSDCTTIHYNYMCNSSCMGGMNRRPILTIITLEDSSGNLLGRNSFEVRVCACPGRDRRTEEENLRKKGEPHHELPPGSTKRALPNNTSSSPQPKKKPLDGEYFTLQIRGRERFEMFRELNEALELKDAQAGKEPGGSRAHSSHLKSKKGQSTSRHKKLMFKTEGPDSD

Take `C[C@H]1[C@H](c2ccc(Cl)cc2)SC(=O)N1C(=O)NC1CCCCC1`: the AC50 in test [1] was 50 µM (active); in [4], 90.2 µM (active); in test [5], 82.3 µM (active); in [6] it was 88.6 µM (active). The compound was classed as inactive in [2], in [3], in test [7], in [8], in test [9] and in test [10]. Moreover, the result in test [11], in test [12], in test [13], in test [14], in [15] and in test [16] was inactive.
For the compound `CNC(=O)Oc1cccc(N=CN(C)C)c1`, the compound was called inactive in [1], in test [2], in [3], in test [4], in test [5] and in [6]. Also, the compound was classed as inactive in test [7], in [17], in test [13], in test [18] and in test [15].
In the case of `CC(C)OC(=O)Nc1cccc(Cl)c1`, the compound was called inactive in test [1], in [2], in test [4], in test [5], in test [6] and in test [7]. Moreover, the outcome in test [8], in test [10], in test [11], in test [12], in test [17] and in [13] was inactive. Besides, the outcome in test [18], in [15] and in test [16] was inactive. Besides, the concentration at half-maximal activity (AC50) in [3] was 50 µM (active).
As to `CNC(=O)/C=C(\C)OP(=O)(OC)OC`, the compound was called inactive in [1], in test [2], in test [3], in test [4], in test [6] and in [7]. Also, the call in test [8], in [15] and in [16] was inactive.
